Data taken from paper PMC5540273 (PLoS ONE, 2017).
Where two headings read alike, the source gives them in different places.

Key:
FGFR1 = conditions: concentration: 1 μM, replicates: in singlicate; n = 1
FGFR2 = conditions: concentration: 1 μM, replicates: in singlicate; n = 1
FGFR3 = conditions: concentration: 1 μM, replicates: in singlicate; n = 1
FGFR4 = conditions: concentration: 1 μM, replicates: in singlicate; n = 1
FGR = conditions: concentration: 1 μM, replicates: in singlicate; n = 1
FLT1 = conditions: concentration: 1 μM, replicates: in singlicate; n = 1
FLT3-autoinhibited = conditions: concentration: 1 μM, replicates: in singlicate; n = 1
FLT3 = conditions: concentration: 1 μM, replicates: in singlicate; n = 1
FLT4 = conditions: concentration: 1 μM, replicates: in singlicate; n = 1
FRK = conditions: concentration: 1 μM, replicates: in singlicate; n = 1
FYN = conditions: concentration: 1 μM, replicates: in singlicate; n = 1
GAK = conditions: concentration: 1 μM, replicates: in singlicate; n = 1
GCN2(Kin.Dom.2,S808G) = tested on: T1, GCN2(Kin.Dom.2,S808G); conditions: concentration: 1 μM, replicates: in singlicate; n = 1
T1 construct: gene EIF2AK4

GRK1 = conditions: concentration: 1 μM, replicates: in singlicate; n = 1
GRK2 = tested on: T2, GRK2; conditions: concentration: 1 μM, replicates: in singlicate; n = 1
T2 construct: gene ADRBK1

GRK3 = tested on: T3, GRK3; conditions: concentration: 1 μM, replicates: in singlicate; n = 1
T3 construct: gene ADRBK2

GRK4 = conditions: concentration: 1 μM, replicates: in singlicate; n = 1
GRK7 = conditions: concentration: 1 μM, replicates: in singlicate; n = 1
GSK3A = conditions: concentration: 1 μM, replicates: in singlicate; n = 1
GSK3B = conditions: n = 1
[1] = concentration: 1 μM, replicates: in singlicate
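Also: KINOMEscan kinase panel screen.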

## CCn1c(-c2nonc2N)nc2c(C#CC(C)(C)O)nc(OC[C@H](N)c3ccccc3)cc21 [GSK943949]
FGFR1
  %Inh: 11%
FGFR2
  %Inh: 4%
FGFR3
  %Inh: 0%
FGFR4
  %Inh: 0%
FGR
  %Inh: 0%
FLT1
  %Inh: 1%
FLT3-autoinhibited
  %Inh: 0%
FLT3
  %Inh: 3%
FLT4
  %Inh: 20%
FRK
  %Inh: 0%
FYN
  %Inh: 0%
GAK
  %Inh: 0%
GCN2(Kin.Dom.2,S808G)
  %Inh: 19%
GRK1
  %Inh: 14%
GRK2
  %Inh: 11%
GRK3
  %Inh: 0%
GRK4
  %Inh: 3%
GRK7
  %Inh: 30%
GSK3A
  %Inh: 66%
GSK3B; [1]
  %Inh: 59%

## COc1cccc(NC(=O)NC2CCN(c3ccnc(Nc4cc(OC)c(OC)c(OC)c4)n3)C2)c1 (centres unmarked) [GSK1379763]
FGFR1
  %Inh: 0%
FGFR2
  %Inh: 0%
FGFR3
  %Inh: 8%
FGFR4
  %Inh: 1%
FGR
  %Inh: 25%
FLT1
  %Inh: 24%
FLT3-autoinhibited
  %Inh: 14%
FLT3
  %Inh: 62%
FLT4
  %Inh: 37%
FRK
  %Inh: 0%
FYN
  %Inh: 42%
GAK
  %Inh: 31%
GCN2(Kin.Dom.2,S808G)
  %Inh: 4%
GRK1
  %Inh: 0%
GRK2
  %Inh: 0%
GRK3
  %Inh: 15%
GRK4
  %Inh: 0%
GRK7
  %Inh: 0%
GSK3A
  %Inh: 0%
GSK3B; [1]
  %Inh: 45%

## c1ccc(-c2cnc3nccnn23)cc1 [AH20685]
FGFR1
  %Inh: 0%
FGFR2
  %Inh: 0%
FGFR3
  %Inh: 0%
FGFR4
  %Inh: 0%
FGR
  %Inh: 10%
FLT1
  %Inh: 0%
FLT3-autoinhibited
  %Inh: 0%
FLT3
  %Inh: 43%
FLT4
  %Inh: 0%
FRK
  %Inh: 18%
FYN
  %Inh: 50%
GAK
  %Inh: 0%
GCN2(Kin.Dom.2,S808G)
  %Inh: 42%
GRK1
  %Inh: 0%
GRK2
  %Inh: 0%
GRK3
  %Inh: 13%
GRK4
  %Inh: 0%
GRK7
  %Inh: 0%
GSK3A
  %Inh: 0%
GSK3B; [1]
  %Inh: 0%

## COc1ccc(Nc2nccc(NCCNC(=O)c3cc4ccccc4s3)n2)cc1 [GSK1379896]
FGFR1
  %Inh: 0%
FGFR2
  %Inh: 0%
FGFR3
  %Inh: 5%
FGFR4
  %Inh: 9%
FGR
  %Inh: 1%
FLT1
  %Inh: 19%
FLT3-autoinhibited
  %Inh: 0%
FLT3
  %Inh: 0%
FLT4
  %Inh: 10%
FRK
  %Inh: 0%
FYN
  %Inh: 33%
GAK
  %Inh: 42%
GCN2(Kin.Dom.2,S808G)
  %Inh: 3%
GRK1
  %Inh: 6%
GRK2
  %Inh: 3%
GRK3
  %Inh: 0%
GRK4
  %Inh: 0%
GRK7
  %Inh: 0%
GSK3A
  %Inh: 7%
GSK3B; [1]
  %Inh: 13%

## O=c1[nH]cc(-c2ccc(N3CCOCC3)cc2)c2sc(-c3cn[nH]c3)cc12 [GSK2276055]
FGFR1
  %Inh: 0%
FGFR2
  %Inh: 0%
FGFR3
  %Inh: 21%
FGFR4
  %Inh: 0%
FGR
  %Inh: 0%
FLT1
  %Inh: 0%
FLT3-autoinhibited
  %Inh: 11%
FLT3
  %Inh: 0%
FLT4
  %Inh: 0%
FRK
  %Inh: 0%
FYN
  %Inh: 31%
GAK
  %Inh: 34%
GCN2(Kin.Dom.2,S808G)
  %Inh: 0%
GRK1
  %Inh: 14%
GRK2
  %Inh: 9%
GRK3
  %Inh: 0%
GRK4
  %Inh: 0%
GRK7
  %Inh: 0%
GSK3A
  %Inh: 97.7%
GSK3B; [1]
  %Inh: 77%

## Cc1cccc(NC(=O)Nc2ccc(Oc3ncnc4ccn(C)c34)cc2)c1
FGFR1
  %Inh: 0%
FGFR2
  %Inh: 0%
FGFR3
  %Inh: 0%
FGFR4
  %Inh: 0%
FGR
  %Inh: 0%
FLT1
  %Inh: 99.3%
FLT3-autoinhibited
  %Inh: 64%
FLT3
  %Inh: 100%
FLT4
  %Inh: 73%
FRK
  %Inh: 10%
FYN
  %Inh: 0%
GAK
  %Inh: 0%
GCN2(Kin.Dom.2,S808G)
  %Inh: 0%
GRK1
  %Inh: 4%
GRK2
  %Inh: 0%
GRK3
  %Inh: 0%
GRK4
  %Inh: 0%
GRK7
  %Inh: 0%
GSK3A
  %Inh: 0%
GSK3B; [1]
  %Inh: 0%

## CC(C)c1nc(-c2cccc(NS(=O)(=O)c3c(F)cccc3F)c2F)c(-c2ccnc(Nc3ccc(N4CCOCC4)nc3)n2)s1 [GSK2008607]
FGFR1
  %Inh: 60%
FGFR2
  %Inh: 82%
FGFR3
  %Inh: 67%
FGFR4
  %Inh: 48%
FGR
  %Inh: 98.7%
FLT1
  %Inh: 98.6%
FLT3-autoinhibited
  %Inh: 0%
FLT3
  %Inh: 70%
FLT4
  %Inh: 99.9%
FRK
  %Inh: 98.8%
FYN
  %Inh: 98.2%
GAK
  %Inh: 96.1%
GCN2(Kin.Dom.2,S808G)
  %Inh: 100%
GRK1
  %Inh: 100%
GRK2
  %Inh: 0%
GRK3
  %Inh: 0%
GRK4
  %Inh: 0%
GRK7
  %Inh: 0%
GSK3A
  %Inh: 53%
GSK3B; [1]
  %Inh: 21%

## Nc1n[nH]c2cnc(-c3ccccc3)cc12 [SB-642124]
FGFR1
  %Inh: 2%
FGFR2
  %Inh: 35%
FGFR3
  %Inh: 16%
FGFR4
  %Inh: 13%
FGR
  %Inh: 32%
FLT1
  %Inh: 0%
FLT3-autoinhibited
  %Inh: 0%
FLT3
  %Inh: 0%
FLT4
  %Inh: 8%
FRK
  %Inh: 10%
FYN
  %Inh: 25%
GAK
  %Inh: 13%
GCN2(Kin.Dom.2,S808G)
  %Inh: 11%
GRK1
  %Inh: 0%
GRK2
  %Inh: 0%
GRK3
  %Inh: 42%
GRK4
  %Inh: 10%
GRK7
  %Inh: 0%
GSK3A
  %Inh: 40%
GSK3B; 1 µM
  %Inh: 25%

## Cc1cccc(Nc2nc(N[C@H]3CCNC3)ncc2C(N)=O)c1.Cl [GSK2197149]
FGFR1
  %Inh: 0%
FGFR2
  %Inh: 0%
FGFR3
  %Inh: 3%
FGFR4
  %Inh: 0%
FGR
  %Inh: 82%
FLT1
  %Inh: 24%
FLT3-autoinhibited
  %Inh: 82%
FLT3
  %Inh: 80%
FLT4
  %Inh: 9%
FRK
  %Inh: 15%
FYN
  %Inh: 43%
GAK
  %Inh: 86%
GCN2(Kin.Dom.2,S808G)
  %Inh: 25%
GRK1
  %Inh: 0%
GRK2
  %Inh: 0%
GRK3
  %Inh: 0%
GRK4
  %Inh: 78%
GRK7
  %Inh: 0%
GSK3A
  %Inh: 0%
GSK3B; [1]
  %Inh: 0%

## COc1cc(Nc2nccc(N3CCC(NC(=O)Nc4cccc(C(C)=O)c4)C3)n2)cc(OC)c1OC (centres unmarked) [GSK1379753]
FGFR1
  %Inh: 3%
FGFR2
  %Inh: 0%
FGFR3
  %Inh: 9%
FGFR4
  %Inh: 14%
FGR
  %Inh: 14%
FLT1
  %Inh: 19%
FLT3-autoinhibited
  %Inh: 0%
FLT3
  %Inh: 63%
FLT4
  %Inh: 6%
FRK
  %Inh: 0%
FYN
  %Inh: 40%
GAK
  %Inh: 34%
GCN2(Kin.Dom.2,S808G)
  %Inh: 0%
GRK1
  %Inh: 2%
GRK2
  %Inh: 0%
GRK3
  %Inh: 16%
GRK4
  %Inh: 0%
GRK7
  %Inh: 0%
GSK3A
  %Inh: 0%
GSK3B; [1]
  %Inh: 1%
